Results as given in the supplement of paper PMC10849652.
Targets with a hit are over-represented here; the source holds about 7,900 in all. About 0.6% of all pairs of compound and target were hits. Values without a mark were called inactive.

What was measured:
Assay in all cases: log2 fold change, soluble protein after heating vs DMSO (PISA); higher = thermal stabilisation; K562 cells, 10 uM, 30 min; active = over 0.2 and 3.5 SD of the protein, either way, in both replicates (recomputed)
[1] = compound: CC1=C(C=C(C=C1)NC(=O)C2=CC(=CC=C2)C(C)(C)C#N)NC3=CC4=C(C=C3)N=CN(C4=O)C
Method in brief: (§1)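 Quantification of soluble protein used TMTpro 16plex LC-MS/MS, with channel sums equalised. Samples were the supernatant after 21,000xg for 90 min of pooled aliquots from K562 cells (2×10^6 cells/mL) treated with 10 μM compound for 30 min, heated for 3 min over 48°C-58°C, and extracted in PBS with 0.5% NP-40 at 4°C. Values, from duplicates, describe thermal stability against control samples on a log2 fold-change scale.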

[2] = compound: CC1=CC=C(C=C1)SC2=C3C=C(SC3=CN=C2)C(=O)N
Method in brief: as §1

[3] = compound: CC1=NC(=CC=C1)C2=C(N=C(N2)C(C)(C)C)C3=CC4=NC=CN=C4C=C3
Method in brief: as §1

[4] = compound: CCCCN(Cc1ccc(C(=O)NO)cc1)C(=O)Nc1ccccc1 [Nexturastat A]
Method in brief: as §1

[5] = compound: CCCS(=O)(=O)Nc1ccc(F)c(C(=O)c2c[nH]c3ncc(Cl)cc23)c1F
Method in brief: as §1

[6] = compound: CCCc1cc(C)[nH]c(=O)c1CNC(=O)c1cc(-c2ccnc(N3CCN(C)CC3)c2)cc2c1cnn2C(C)C
Method in brief: as §1

[7] = compound: CCN(CC)Cc1ccc2cc(COC(=O)Nc3ccc(C(=O)NO)cc3)ccc2c1 [givinostat]
Method in brief: as §1

[8] = compound: CCCS(=O)(=O)Nc1ccc(F)c(C(=O)c2c[nH]c3ncc(-c4ccc(Cl)cc4)cc23)c1F [vemurafenib]
Method in brief: as §1

[9] = compound: CCN(CCCOc1ccc2c(Nc3cc(CC(=O)Nc4cccc(F)c4)[nH]n3)ncnc2c1)CCOP(=O)(O)O [barasertib]
Method in brief: as §1

[10] = compound: CC1=C(C=C(C=C1)NC(=O)C2=CC(=CC=C2)N(C)C)NC(=O)C3=CC=C(C=C3)O
Method in brief: as §1

Sequence of UniProt O60291 (O60291 whole entry, looked up): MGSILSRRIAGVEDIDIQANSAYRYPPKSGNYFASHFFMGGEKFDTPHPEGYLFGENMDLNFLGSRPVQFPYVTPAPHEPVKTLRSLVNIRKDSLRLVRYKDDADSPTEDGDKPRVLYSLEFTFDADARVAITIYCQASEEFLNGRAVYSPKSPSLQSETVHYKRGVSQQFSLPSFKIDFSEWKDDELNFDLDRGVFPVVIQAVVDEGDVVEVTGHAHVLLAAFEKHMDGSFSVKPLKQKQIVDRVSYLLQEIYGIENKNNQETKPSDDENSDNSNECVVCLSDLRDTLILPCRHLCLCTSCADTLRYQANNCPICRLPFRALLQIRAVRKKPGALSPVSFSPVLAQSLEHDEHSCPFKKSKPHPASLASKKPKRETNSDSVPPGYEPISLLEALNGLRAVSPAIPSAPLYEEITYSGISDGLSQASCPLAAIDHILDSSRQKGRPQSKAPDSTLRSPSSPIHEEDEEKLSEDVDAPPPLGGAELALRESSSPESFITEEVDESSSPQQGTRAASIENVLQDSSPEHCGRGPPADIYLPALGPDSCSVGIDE
Sequence of UniProt P17936 (P17936 whole entry, looked up): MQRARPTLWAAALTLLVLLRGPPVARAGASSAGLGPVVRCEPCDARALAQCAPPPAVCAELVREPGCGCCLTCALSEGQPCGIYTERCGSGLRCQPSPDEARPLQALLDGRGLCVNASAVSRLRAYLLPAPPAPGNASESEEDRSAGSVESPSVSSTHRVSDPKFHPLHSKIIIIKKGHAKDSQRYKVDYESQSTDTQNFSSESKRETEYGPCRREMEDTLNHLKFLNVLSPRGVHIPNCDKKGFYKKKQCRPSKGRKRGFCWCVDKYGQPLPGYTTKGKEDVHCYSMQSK
Sequence of UniProt Q86UD3 (Q86UD3 whole entry, looked up): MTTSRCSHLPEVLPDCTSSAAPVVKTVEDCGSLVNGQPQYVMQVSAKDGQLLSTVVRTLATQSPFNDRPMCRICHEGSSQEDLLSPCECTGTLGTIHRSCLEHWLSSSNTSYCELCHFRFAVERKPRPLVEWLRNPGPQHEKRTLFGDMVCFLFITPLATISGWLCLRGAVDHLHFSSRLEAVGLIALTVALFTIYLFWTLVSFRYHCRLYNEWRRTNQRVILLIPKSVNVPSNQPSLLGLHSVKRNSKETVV
Sequence of UniProt Q9UPY8 (Q9UPY8 whole entry, looked up): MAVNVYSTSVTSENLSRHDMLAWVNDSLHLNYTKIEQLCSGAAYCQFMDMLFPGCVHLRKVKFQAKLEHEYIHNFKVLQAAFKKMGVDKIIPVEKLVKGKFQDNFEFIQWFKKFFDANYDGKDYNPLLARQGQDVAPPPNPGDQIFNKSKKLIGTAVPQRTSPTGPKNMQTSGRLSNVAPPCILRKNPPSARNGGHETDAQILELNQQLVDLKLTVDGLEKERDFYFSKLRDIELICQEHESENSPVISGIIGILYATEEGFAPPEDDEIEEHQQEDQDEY
Sequence of UniProt Q08431 (Q08431 whole entry, looked up): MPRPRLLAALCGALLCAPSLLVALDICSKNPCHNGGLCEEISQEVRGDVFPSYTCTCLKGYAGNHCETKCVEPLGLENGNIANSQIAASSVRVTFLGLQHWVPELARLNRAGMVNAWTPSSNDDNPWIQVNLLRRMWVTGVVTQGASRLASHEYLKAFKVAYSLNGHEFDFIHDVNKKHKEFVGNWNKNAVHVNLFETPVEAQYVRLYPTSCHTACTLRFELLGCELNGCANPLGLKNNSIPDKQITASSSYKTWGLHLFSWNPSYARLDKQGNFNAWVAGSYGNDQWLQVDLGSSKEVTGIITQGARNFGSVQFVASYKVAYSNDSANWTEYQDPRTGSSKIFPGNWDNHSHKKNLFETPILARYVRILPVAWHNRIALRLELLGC
Sequence of UniProt Q2M2Z5 (Q2M2Z5 whole entry, looked up): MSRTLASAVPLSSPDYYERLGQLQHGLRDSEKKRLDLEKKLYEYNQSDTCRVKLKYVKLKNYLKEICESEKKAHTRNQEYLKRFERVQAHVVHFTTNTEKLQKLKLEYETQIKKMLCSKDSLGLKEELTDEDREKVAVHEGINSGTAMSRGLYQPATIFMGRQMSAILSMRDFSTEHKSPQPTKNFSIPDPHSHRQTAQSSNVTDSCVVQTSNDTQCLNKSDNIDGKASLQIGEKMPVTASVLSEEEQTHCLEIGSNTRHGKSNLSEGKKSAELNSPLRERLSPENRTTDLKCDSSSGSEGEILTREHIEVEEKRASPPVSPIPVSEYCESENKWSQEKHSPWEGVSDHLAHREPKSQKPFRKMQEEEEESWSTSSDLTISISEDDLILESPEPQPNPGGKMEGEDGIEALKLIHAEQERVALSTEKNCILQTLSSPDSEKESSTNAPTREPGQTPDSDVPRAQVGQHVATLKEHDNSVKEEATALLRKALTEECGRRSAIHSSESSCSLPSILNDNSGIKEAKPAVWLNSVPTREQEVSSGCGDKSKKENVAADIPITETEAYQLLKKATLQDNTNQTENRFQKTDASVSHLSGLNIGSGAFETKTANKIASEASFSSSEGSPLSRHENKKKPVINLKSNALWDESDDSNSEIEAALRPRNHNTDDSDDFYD
Sequence of UniProt Q5SW96 (Q5SW96 whole entry, looked up): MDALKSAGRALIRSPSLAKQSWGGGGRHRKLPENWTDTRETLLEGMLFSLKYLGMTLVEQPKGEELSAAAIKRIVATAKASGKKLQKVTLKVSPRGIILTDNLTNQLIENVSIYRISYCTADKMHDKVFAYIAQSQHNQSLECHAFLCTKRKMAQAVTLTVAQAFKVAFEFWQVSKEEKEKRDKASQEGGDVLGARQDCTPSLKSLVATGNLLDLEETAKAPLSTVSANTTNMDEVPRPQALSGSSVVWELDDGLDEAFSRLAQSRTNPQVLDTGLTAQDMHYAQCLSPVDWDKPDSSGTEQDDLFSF
Sequence of UniProt P55082 (P55082 whole entry, looked up): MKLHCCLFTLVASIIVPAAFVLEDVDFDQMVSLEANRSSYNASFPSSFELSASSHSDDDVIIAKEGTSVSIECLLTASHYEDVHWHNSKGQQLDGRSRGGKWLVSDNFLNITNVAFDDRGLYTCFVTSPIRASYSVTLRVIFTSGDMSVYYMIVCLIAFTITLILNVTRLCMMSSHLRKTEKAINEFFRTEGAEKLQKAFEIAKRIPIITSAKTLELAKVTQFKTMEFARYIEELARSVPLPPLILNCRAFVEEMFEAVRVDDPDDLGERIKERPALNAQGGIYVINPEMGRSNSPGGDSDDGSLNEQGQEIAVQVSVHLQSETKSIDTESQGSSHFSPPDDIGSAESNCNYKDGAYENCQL
Sequence of UniProt Q16539 (Q16539 whole entry, looked up): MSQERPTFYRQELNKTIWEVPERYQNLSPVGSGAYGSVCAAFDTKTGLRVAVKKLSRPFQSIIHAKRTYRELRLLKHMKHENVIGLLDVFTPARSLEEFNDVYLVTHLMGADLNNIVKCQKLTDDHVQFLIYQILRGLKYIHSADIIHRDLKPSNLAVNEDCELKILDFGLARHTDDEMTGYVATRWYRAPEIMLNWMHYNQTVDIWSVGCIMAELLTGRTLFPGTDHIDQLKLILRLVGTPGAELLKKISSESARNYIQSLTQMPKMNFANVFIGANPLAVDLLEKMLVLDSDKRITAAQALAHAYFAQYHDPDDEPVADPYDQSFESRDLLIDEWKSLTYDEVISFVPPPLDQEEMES
Sequence of UniProt Q32MZ4 (Q32MZ4 whole entry, looked up): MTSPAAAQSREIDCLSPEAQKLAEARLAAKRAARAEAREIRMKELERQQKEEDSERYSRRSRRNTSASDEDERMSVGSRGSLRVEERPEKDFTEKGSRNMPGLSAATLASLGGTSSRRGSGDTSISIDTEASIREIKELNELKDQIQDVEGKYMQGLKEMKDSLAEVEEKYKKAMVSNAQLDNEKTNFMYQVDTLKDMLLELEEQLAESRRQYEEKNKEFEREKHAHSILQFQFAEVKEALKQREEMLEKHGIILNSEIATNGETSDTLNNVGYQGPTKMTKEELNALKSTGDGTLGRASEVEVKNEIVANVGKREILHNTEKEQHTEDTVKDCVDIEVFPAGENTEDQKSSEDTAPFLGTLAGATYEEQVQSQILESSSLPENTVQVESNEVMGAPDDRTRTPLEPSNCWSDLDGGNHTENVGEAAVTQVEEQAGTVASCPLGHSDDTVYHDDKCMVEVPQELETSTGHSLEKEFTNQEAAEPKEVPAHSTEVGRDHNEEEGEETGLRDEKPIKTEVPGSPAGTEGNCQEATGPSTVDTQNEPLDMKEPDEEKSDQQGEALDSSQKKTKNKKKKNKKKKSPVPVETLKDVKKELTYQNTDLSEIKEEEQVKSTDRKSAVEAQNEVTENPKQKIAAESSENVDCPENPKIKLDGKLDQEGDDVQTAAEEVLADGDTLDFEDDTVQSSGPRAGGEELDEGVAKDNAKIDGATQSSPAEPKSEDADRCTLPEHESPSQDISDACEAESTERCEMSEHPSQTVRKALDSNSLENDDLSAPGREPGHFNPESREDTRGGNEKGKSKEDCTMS
Sequence of UniProt Q13422 (Q13422 whole entry, looked up): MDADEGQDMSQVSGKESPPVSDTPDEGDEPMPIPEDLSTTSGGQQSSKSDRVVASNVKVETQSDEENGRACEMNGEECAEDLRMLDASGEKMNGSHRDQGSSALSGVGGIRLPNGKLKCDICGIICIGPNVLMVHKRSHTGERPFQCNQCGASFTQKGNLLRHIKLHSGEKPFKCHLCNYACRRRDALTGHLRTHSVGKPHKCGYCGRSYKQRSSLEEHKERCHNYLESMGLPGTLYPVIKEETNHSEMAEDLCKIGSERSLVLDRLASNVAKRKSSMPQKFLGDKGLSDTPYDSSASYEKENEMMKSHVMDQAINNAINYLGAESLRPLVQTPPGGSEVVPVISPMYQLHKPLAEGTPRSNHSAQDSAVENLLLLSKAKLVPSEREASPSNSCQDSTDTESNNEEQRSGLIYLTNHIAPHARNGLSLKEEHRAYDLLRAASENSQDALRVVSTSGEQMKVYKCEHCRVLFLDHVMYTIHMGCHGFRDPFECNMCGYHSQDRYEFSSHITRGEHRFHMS
Sequence of UniProt O15243 (O15243 whole entry, looked up): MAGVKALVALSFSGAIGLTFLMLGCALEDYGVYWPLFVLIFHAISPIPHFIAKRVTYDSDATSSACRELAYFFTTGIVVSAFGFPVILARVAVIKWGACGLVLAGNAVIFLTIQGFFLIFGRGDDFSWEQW

Target | log2 fold change [1] | log2 fold change [2] | log2 fold change [3] | log2 fold change [4] | log2 fold change [5] | log2 fold change [6] | log2 fold change [7] | log2 fold change [8] | log2 fold change [9] | log2 fold change [10]
MAP3K20 isoform 2 (UniProt Q9NYL2) | -0.375 (active) | -0.038 | 0.295 | 0.16 | 0.044 | -0.017 | 0.003 |  |  | 
MCM10 (UniProt Q7L590) | 0.209 | 0.166 | 0.155 | 0.028 | 0.217 | -0.037 | -0.065 | -0.016 | -0.012 | 
MFSD11 (UniProt O43934) | -0.171 | 0.038 | 0.013 | -0.097 | 0.039 | -0.02 |  | -0.012 | 0.013 | 
KIF2C (UniProt Q99661) | 0.012 | 0.057 | 0.067 | 0.02 | 0.053 | 0.03 | 0.016 | 0.087 | 0.053 | -0.038
MED22 (UniProt Q15528) | -0.023 |  | 0.015 | -0.033 |  | 0.014 | 0.117 | 0.043 | 0.028 | 0.034
MED7 (UniProt O43513) | 0.049 | -0.009 | 0.015 | 0.212 | -0.093 |  | -0.008 | -0.021 | -0.149 | -0.023
KMT2C isoform 3 (UniProt Q8NEZ4) | -0.053 |  |  | -0.046 |  | -0.033 | 0.011 | -0.103 | -0.003 | -0.07
MAPK14 (UniProt Q16539) | 1.62 (active) | 0.111 | 0.022 |  | 0.339 | 0.002 | 0.03 | 0.059 | -0.029 | 0.615
KEL (UniProt P23276) | -0.004 | 0.117 | 0.01 | 0.117 | -0.015 | -0.014 | -0.056 | -0.009 | -0.029 | -0.061
LRFN1 (UniProt Q9P244) | 0.052 | 0.02 | -0.101 | 0.241 | 0.054 |  | -0.025 | -0.031 | 0.037 | 0.076
IKZF1 isoform 2 (UniProt Q13422) | 0.141 |  |  |  |  | -0.002 | -0.135 | 0.095 | -0.08 | -0.068
MARK2 (UniProt E9PC69) | -0.011 | 0.094 | 0.06 | 0.025 | -0.034 |  | 0.132 | -0.005 | 0.034 | -0.018
LRBA, A0A494BZW2 | -0.082 | -0.048 | 0.078 | -0.264 | 0.272 | 0.038 | 0.264 |  | 0.026 | 0.06
IGFBP3 isoform 2 (UniProt P17936) | -0.187 | 0.1 | 0.205 | 0.204 | 0.076 |  |  | 0.031 |  | 
MFGE8 (UniProt Q08431) | 0.034 | -0.122 | -0.061 | 0.161 | -0.124 | 0.019 | -0.004 | -0.028 | -0.057 | -0.027
LPIN3 isoform 2 (UniProt Q9BQK8) | -0.152 | -0.04 |  | -0.014 | -0.069 | -0.014 | -0.006 | -0.001 | -0.054 | 0.005
MBLAC1 (UniProt A4D2B0) |  | -0.093 | -0.098 |  | -0.008 | 0.059 | -0.04 | 0.029 | -0.016 | 0.079
LRRCC1 (UniProt Q9C099) |  |  |  |  |  |  |  |  |  | 0.039
ILF3 (UniProt Q12906) | 0.106 |  | -0.177 | 0.347 |  | -0.232 |  |  | -0.241 | 
LAMP2 isoform 2 (UniProt P13473) |  | -0.07 | 0.003 | -0.015 | -0.093 | -0.071 | -0.158 | -0.082 | 0 | 
MFSD8 (UniProt Q8NHS3) |  | 0.113 | 0.011 | -0.004 | 0.151 | -0.046 | 0.034 | 0.045 | -0.062 | -0.026
LDLRAP1 (UniProt Q5SW96) |  |  | -0.102 |  |  |  | 0.284 |  | 0.146 | -0.028
KIF21A (UniProt H0YI78) |  |  |  |  |  |  | 0.447 |  |  | -0.001
ING5 (UniProt Q8WYH8) |  | 0.058 | -0.052 |  | -0.011 | -0.237 | 0.316 |  |  | 
KIZ (UniProt Q2M2Z5) |  | 0.003 | -0.068 |  | -0.181 |  |  |  |  | 0.057

Target | log2 fold change [1] | log2 fold change [2] | log2 fold change [3] | log2 fold change [4] | log2 fold change [5] | log2 fold change [6] | log2 fold change [7] | log2 fold change [8] | log2 fold change [9] | log2 fold change [10]
MAP4K4 isoform 6 (UniProt O95819) | -0.031 |  |  |  |  | 0.393 |  | -0.052 |  | 
MGRN1 isoform 2 (UniProt O60291) |  | 0.021 | -0.02 |  | -0.307 |  | 0.012 |  | 0 | -0.059
IKZF1 (UniProt R9R4D9) |  | -0.116 | 0.026 |  | 0.033 |  |  |  |  | 
MARCHF3 (UniProt Q86UD3) | 0.001 | -0.008 |  | 0.081 | -0.01 |  |  |  | 0.025 | 
MAP4K2 (UniProt Q12851) | -0.034 | 0.079 | 0.094 |  | 0.043 |  |  |  | 0.218 | 
MED29 (UniProt Q9NX70) |  | -0.075 |  |  | 0.131 | 0.025 | -0.076 |  |  | 
LOX (UniProt P28300) |  |  |  |  |  | -0.269 | 0.087 |  | -0.129 | 
MCOLN3 (UniProt Q8TDD5) |  | 0.15 |  |  | 0.014 | -0.481 | 0.221 |  | -0.171 | 0.013
LRRFIP1 isoform 4 (UniProt Q32MZ4) |  |  | 0.186 | -0.077 |  |  | 0.011 |  |  | 
MFAP3 (UniProt P55082) | 0.038 |  |  | 0.11 |  |  |  | -0.115 | 0.05 | 
KCNK5 (UniProt O95279) | -0.114 | 0.195 | 0.084 | 0.106 | 0.1 | 0.157 | -0.319 |  | 0.097 | 
MAP2K5 (UniProt Q13163) |  |  | 0.017 |  |  |  |  |  |  | -0.085
IPP (UniProt Q9Y573) |  |  |  |  |  |  |  |  | -0.139 | 
MAPRE3 isoform 2 (UniProt Q9UPY8) |  | -0.075 | -0.065 |  | 0.029 |  |  |  |  | 
IGFBP6 (UniProt P24592) |  |  |  |  |  |  |  | 0.189 |  | 0.03
LIN52 (UniProt Q52LA3) |  |  |  |  |  | 0.123 |  |  |  | 
LEPROT (UniProt O15243) |  |  |  | -0.02 |  | -0.12 | -0.467 |  |  | 
MFSD12 isoform 3 (UniProt Q6NUT3) | 0.115 |  |  |  |  |  | -0.022 |  |  | 
MAGED1 isoform 2 (UniProt Q9Y5V3) | 0.003 | 0.1 |  | 0.608 (active) | 0.198 |  | 0.006 | -0.236 |  | 
MAPK7 (UniProt Q13164) |  |  | -0.169 | 0.275 |  |  |  |  |  | 
MAGEA8 (UniProt P43361) |  | 0.02 | 0.072 |  | 0.197 |  | 0.034 | 0.031 | -0.123 | 0.009
ITPRID2 (UniProt P28290) |  | -0.103 | -0.065 | -0.188 | -0.097 |  | 0.213 | -0.125 |  | -0.003
LAPTM4B (UniProt Q86VI4) | 0 |  |  |  |  | -0.228 | 0.128 |  | 0.002 | 
KXD1 (UniProt Q9BQD3) |  | 0 |  | -0.223 | 0.059 | 0.072 | 0.094 | 0.092 | -0.021 | -0.025
